Source: PubChem
aSyn 5UTR act = Activators working through SNCA 5'UTR binding (MLPCN) | alpha-synuclein 5'UTR reporter, activators screen | activity score, % (tested at 7.5 µM), hits read low | 300,000 tested, 7.1% active | AID 1814; in the data active = activity score below about -60%
* = called active by the depositor. Only a sample is shown.

SMILES	aSyn 5UTR act
O=c1c(/C=C(\O)c2ccccc2)nc2ccccc2n1-c1ccccc1	-127*
CCCn1cccc(C(=O)Nc2ccc(OC)cc2)c1=O	-82*
COc1ccc(-n2ncc3c(N4CCCCC4)ncnc32)cc1	101
O=C(Nc1ccc(Cl)c(C(F)(F)F)c1)C(=O)N1CCCCC1	-67*
COc1ccc(C(=O)CCNc2ccc(F)cc2)cc1	-114*
COc1ccccc1C(=O)N/C(N)=N/c1nc2ccccc2o1	-70*
COc1ccc(CNc2cc(C)ccn2)cc1	-104*
O=C(NCCc1ccccc1)c1ccc(Cl)c(S(=O)(=O)N2CCCC2)c1	-67*
O=C(Cc1ccc(Cl)cc1)N1CCc2ccccc2C1	-160*
Nc1ccc2nc(-c3ccc(Cl)cc3)[nH]c2c1	-176*
CC(C)CC(=O)Nc1nnc(-c2ccco2)s1	-151*
Cc1ccc(C(=O)CSc2ccccn2)cc1	-191*
O=C(Nc1ccccc1)N1CCC(c2ccccc2)C1 (configuration not stated)	-141*
CN(C)CCCN(C(=O)c1ccc(C(=O)c2ccccc2)cc1)c1nc2cc3c(cc2s1)OCO3	61
COc1ccc([N+](=O)[O-])cc1N/C(=N/S(=O)(=O)c1ccccc1)c1ccccc1	-70*
COc1cccc(-c2nnn(CC(C)=O)n2)c1	-122*
O=C(Nc1ccc(N2CCCCC2)cc1)c1ccc([N+](=O)[O-])o1	-214*
COc1ccc(NS(=O)(=O)c2ccc(SC)cc2)c(OC)c1	-66*
CCOc1ccc(/C=N/n2c(C)nc3ccccc3c2=O)cc1	-67*
COc1ccc(-n2nc3ccccc3n2)cc1	-93*
COc1cc(O)c2c(=O)cc(-c3ccccc3)oc2c1	-145*
Clc1ccc(-c2nc(NCCN3CCOCC3)c3ccccc3n2)cc1	-90*
O=C(/C=C/c1cccs1)Nc1cccc(NC(=O)/C=C/c2cccs2)n1	-181*
O=C(c1ccco1)N1CCN(c2ccc(F)cc2)CC1	-79*
C/C(=N\NC(=O)c1ccncc1)c1cccc(NC(=O)c2ccc(C(C)(C)C)cc2)c1	-123*
SMILES	aSyn 5UTR act
Cc1ccc(-c2nnc(NC(=O)c3ccc([N+](=O)[O-])o3)o2)c(C)c1	-64*
N/C(=N\OC(=O)c1cccs1)c1cccc([N+](=O)[O-])c1	-130*
CCSc1nnc(NC(=O)c2ccccc2C)s1	-117*
Cc1ccc(NC(=O)COC(=O)COc2ccc(Cl)cc2C)c([N+](=O)[O-])c1	-65*
O=C(N/N=C/c1ccc(OCc2ccccc2)cc1)c1cccs1	-116*
O=C1c2ccccc2C(=O)c2[nH]c(=O)[nH]c21	93
CSc1n[nH]c(-c2ccc(C(F)(F)F)cc2)n1	-68*
O=c1c2ccccc2c(C=Nc2cccc(O)c2)c(O)n1-c1ccc2c(c1)OCO2	-151*
O=c1[nH]c(COc2ccccc2)nc2ccccc12	-70*
COc1ccc(C(=O)Nc2ccc(N3CCCC3)cc2)cc1OC	-166*
c1ccc2c(c1)Cc1cc3ccccc3nc1-2	-102*
O=C(CSc1cccc[n+]1[O-])c1cc2ccccc2o1	-101*
O=C1OC(c2ccccc2)=N/C1=C\N1CCCCC1	-152*
CNc1oc(/C=C/c2ccccc2)nc1C#N	-275*
Brc1c(-c2ccc3c(c2)OCO3)nc2ncccn12	-84*
CCOCC(=O)Nc1c(C(=O)Nc2ccc3c(c2)OCO3)oc2ccccc12	-151*
Oc1ccc(/C=N/Nc2nccnc2Cl)cc1	-124*
COc1ccc(-c2nn(-c3ccccc3)cc2/C=N/NS(=O)(=O)c2ccccc2)cc1	-62*
NNc1nc2ccc(F)cc2s1	-254*
CCOC(=O)Nc1ccc(C(=O)/C=C/c2ccccc2)cc1	-69*
COc1ccc(C2C(=O)c3ccccc3C2=O)c(OC)c1	-265*
COc1cc2c(cc1OC)-c1c(OC)c(OC)cc3ccnc(c13)C2=O	110
O=C(Nc1nccs1)c1cc2c(s1)CCCCC2	72
CCOC(=O)CNc1c(-c2ccc(O)cc2)nc2ccc(Cl)cn12	-68*
CCOC(=O)/C(C#N)=C/c1cc2ccccc2nc1Cl	-80*
SMILES	aSyn 5UTR act
CCOC(=O)c1c(C)oc2c1c(C(c1ccccc1)N1CCOCC1)c(O)c1ccccc12 (configuration not stated)	-205*
C=CCN=C(NC#N)SCC(=O)c1cccc(OC)c1	-104*
CCc1nnc(NC(=O)c2ccc3ncsc3c2)s1	-102*
CS(=O)(=O)Nc1cccc(-c2cnc3ccccc3n2)c1	-153*
COc1cc2c(cc1OC)-c1cc(Nc3ccc(N(C)C)cc3)nc(=O)n1CC2	52
Cc1ccc(S(=O)(=O)/N=C(/NC(=S)Nc2ccccc2)c2ccccc2)cc1	-126*
Cn1nc(-c2ccccn2)nc2c(=O)n(C)c(=O)nc1-2	94
C#Cc1ccc([C@@H]2C=C(C(=O)N3CCN(Cc4ccccc4)CC3)O[C@H](OCCCCO)C2)cc1	99
Cc1ccc2nc(SCC(=O)Nc3cc(C(F)(F)F)ccc3N3CCOCC3)[nH]c2c1	96
O=C(Nc1nc2nccc(-c3ccccc3)n2n1)c1ccccc1	-83*
O=C(Nc1cccc(-c2csc(Nc3ccc(Cl)cc3)n2)c1)c1cc([N+](=O)[O-])cc(C(F)(F)F)c1	-72*
COc1cc(C(=O)N/N=C(\C)c2ccccn2)cc(OC)c1OC	109
Cc1cc(C)n(-c2ncc(-c3ccccc3)nn2)n1	-69*
Cc1c(C(=O)Nc2cccc([N+](=O)[O-])c2)csc1-c1ccccc1	-130*
CC(=O)c1cccc(NC(=S)NC(=O)c2ccccc2C)c1	-64*
COCCNC(=O)c1cc2sc3ccccc3c2s1	-175*
CC(C)c1cc(C(F)(F)F)n2nc(C(=O)Nc3ccc4c(c3)OCO4)cc2n1	-83*
Cc1ccc2[nH]c(C(=O)Nc3ccc(F)cc3)cc2c1	-142*
O=C(NCc1cccnc1)Nc1ccc(Br)cc1	-79*
Cc1ccc(OCCn2c(=O)n(C)c3ccccc32)cc1	-123*
C(=N\Nc1nc2ccccc2[nH]1)/c1cccs1	-172*
COc1cc(/C=N/NC(=O)c2cc(C)oc2C)ccc1OCc1ccccc1	-102*
Cc1nc(/N=C\N(C)C)sc1C(=O)Nc1ccccc1	-79*
CCS(=O)(=O)c1ncc(Cl)c(C(=O)Nc2ccc(S(=O)(=O)N(C)c3ccccc3)cc2)n1	78
O=C(CN1CC(=O)Oc2ccccc21)NCc1ccco1	-97*
SMILES	aSyn 5UTR act
COc1ccc2c(c1)CC/C(=C/c1ccccn1)C2=O	-81*
COc1ccccc1C(=O)NC(=S)Nc1ccc(N2CCCC2)cc1	-83*
N#Cc1ccccc1NC(=O)c1ccc2c(Cl)c3c(nc2c1)CCCC3	-219*
CCOC(=O)C1CCN(C(=O)CCc2c(C)nc3cc(-c4ccccc4)nn3c2C)CC1	66
COc1ccc(OC)c(-c2cc(C(=O)Nc3c(C)nn(Cc4ccccc4Cl)c3C)no2)c1	58
CCCCN1CCc2c([nH]c3ccc(C)cc23)C1=O	-171*
CSc1cccc(CNC(=O)C2CCC(=O)N(Cc3cccc(C(F)(F)F)c3)C2)c1 (configuration not stated)	-73*
O=C(c1ccco1)N1N=C(c2ccc3nccnc3c2)CC1c1ccccc1 (configuration not stated)	-67*
CC1=Nn2c(nc3sc4c(c3c2=O)CCCC4)SC1	-142*
NNc1ccc(Cl)c(C(=O)O)c1	-180*
